# Screens (PubChem)
# BLM inh = qHTS Assay for Inhibitors of Bloom's syndrome helicase (BLM); recombinant BLM DNA unwinding, fluorescence dequenching; Potency, µM (highest dose often 56.1 µM), inactives show top-dose activity change, negative = inhibition, actives largely listed as inhibitors; 350,000 compounds, 0.2% hits;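 further: plate controls were vehicle for no effect and no enzyme for full effect; nearly all actives have a fitted effect of over 35% in size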
# TDP1 block = qHTS Assay for Inhibitors of Tyrosyl-DNA Phosphodiesterase (TDP1); Potency, µM (highest dose often 130 µM), for the others: at the top dose activity change, negative = inhibition, actives largely listed as inhibitors; Tyrosyl-DNA phosphodiesterase 1 (Homo sapiens), Q9NUW8; recombinant TDP1, AlphaScreen DNA substrate cleavage; AID 485290, 2010; 350,000 compounds, 0.28% hits; further: nearly all actives have a fitted effect of over 40% in size
# Target sequence (Q9NUW8 whole entry, looked up): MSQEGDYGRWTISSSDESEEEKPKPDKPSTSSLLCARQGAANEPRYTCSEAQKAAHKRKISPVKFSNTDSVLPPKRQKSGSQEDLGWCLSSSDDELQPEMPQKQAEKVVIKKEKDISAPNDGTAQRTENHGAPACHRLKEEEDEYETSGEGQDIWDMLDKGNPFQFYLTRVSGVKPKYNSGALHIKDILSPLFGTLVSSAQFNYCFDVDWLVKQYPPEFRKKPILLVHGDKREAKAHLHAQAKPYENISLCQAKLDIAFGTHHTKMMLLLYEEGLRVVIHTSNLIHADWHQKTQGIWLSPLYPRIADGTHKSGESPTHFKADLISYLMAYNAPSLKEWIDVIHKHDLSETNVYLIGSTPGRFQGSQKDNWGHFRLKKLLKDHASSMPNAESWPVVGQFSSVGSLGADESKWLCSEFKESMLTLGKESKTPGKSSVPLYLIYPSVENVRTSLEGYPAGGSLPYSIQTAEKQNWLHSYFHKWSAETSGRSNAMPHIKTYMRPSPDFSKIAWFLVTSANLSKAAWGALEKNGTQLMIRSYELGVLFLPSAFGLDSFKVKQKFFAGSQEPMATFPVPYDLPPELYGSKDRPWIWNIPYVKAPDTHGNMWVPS
#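 AlphaScreen read-out: signal falls as enzyme removes the 3' tyrosine-FITC from a 5'-biotinylated DNA oligo (15 nM, 5 min, RT). Enzyme was E. coli-made recombinant Tdp1 at 1 nM, exposed to compound for 15 min beforehand; beads 10 ug/ml, 10 min.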
# APE1 inh = qHTS Assay for Inhibitors of the Human Apurinic/apyrimidinic Endonuclease 1 (APE1); recombinant APE1, TAMRA/BHQ-2 abasic DNA cleavage fluorescence; Potency, µM (titrated, usually from 65.8 µM), inactives show at the highest dose activity change, negative = inhibition, actives largely listed as inhibitors; 350,000 compounds, 0.35% hits; AID 2517, 2012;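 further: plate controls were vehicle for no effect and reference inhibitor for full effect; nearly all actives have a fitted effect of over 55% in size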
#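 APE1 at 0.75 nM preincubated 15 min at room temperature with compound. Reaction then started with 50 nM double-stranded THF-abasic substrate labelled with TAMRA/BHQ-2, and 525/598 nm fluorescence read kinetically. Activity taken as third-minus-first read difference, normalized to DMSO and NSC13755 controls.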
# FEN1 inh = qHTS Assay for the Inhibitors of Human Flap endonuclease 1 (FEN1); 390,000 compounds, 0.35% hits; Recombinant FEN1 flap cleavage, fluorescence, 15 min; P39748; Potency, µM (series often up to 114 µM), for inactives: at the highest dose activity change, negative = inhibition, actives largely listed as inhibitors; further: nearly all actives have a fitted effect of over 65% in size
#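 Steps: FEN1 (10 nM) dispensed; compound added by pin tool; 15 min at room temperature; substrate added to 50 nM final; reads at 0 min and 15 min; data normalized and fitted (four-parameter Hill).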
# RECQ1 inh-1 = qHTS Assay for Inhibitors of RecQ-Like Dna Helicase 1 (RECQ1); ATP-dependent DNA helicase Q1 (Homo sapiens), P46063; RECQ1 DNA unwinding, red fluorescence kinetic read; Potency, µM (series often up to 57.3 µM), for the others: top-dose activity, negative = inhibition, most hits filed as inhibitors; 240,000 compounds, 0.54% hits; AID 2549, 2010;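 further: plate controls were vehicle for no effect and no enzyme for full effect; nearly all actives have a fitted effect of over 30% in size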
#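 50 nM RECQ1T1 preincubated 15 min with compound in Tris pH 8.0 buffer with MgCl2, DTT, Tween-20 and 2.5 ug/ml poly(dI-dC); started with 200 nM TAMRA/BHQ-2 forked duplex and 2 mM ATP. Unwinding read as fluorescence (525/598 nm), two reads 2 h apart.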
# RECQ1 conf = Confirmation qHTS Assay for Inhibitors of RecQ-Like Dna Helicase 1 (RECQ1); shares compounds with RECQ1 inh-1; RECQ1 helicase DNA unwinding, fluorescence; Potency, µM (series often up to 229 µM), inactives show at the highest dose activity change, negative = inhibition, most hits filed as inhibitors; 610 compounds, 28% hits; AID 2708, 2010; further: nearly all actives have a fitted effect of over 45% in size
# RECQ1 ADP FP = Counterscreen for RECQ1 Inhibitors: ADP Fluorescence Polarization Displacement Assay. 530 compounds, 27% hits. shares compounds with RECQ1 inh-1. ADP fluorescence polarization displacement counterscreen. Potency, µM (series often up to 228 µM), for inactives: top-dose activity change, negative = inhibition, actives largely listed as inhibitors; further: nearly all actives have a fitted effect of over 45% in size
# RECQ1 inh-2 = Confirmation qHTS Assay for Inhibitors of RecQ-Like Dna Helicase 1 (RECQ1) - Round 2 Cherry Picks. 1,100 compounds, 15% hits. shares compounds with RECQ1 inh-1. Potency, µM (top dose mostly 119 µM), for inactives: at the top dose activity, negative = inhibition, hits mostly inhibitors. recombinant RECQ1 DNA unwinding, red fluorescence; further: nearly all actives have a fitted effect of over 50% in size
# Active calls of the source: *; i = inactive; ? = inconclusive; . = no result shown; ! = a repeat was not active; [ ] = remark or other dose. Most compounds without a hit are left out; they make up all but 0.92% or so of the library. The call rests on the fitted dose curve; in most records, active means well fitted curve in the direction sought with a large enough effect; inconclusive means small, poorly fitted or top-dose-only effect, or another doubt; inactive means no such curve, though single readings can be large; an effect the other way counts as inactive or inconclusive. Unless noted, on the % scale 0 is the no-effect control and ±100 the full control effect; potency means the concentration at half of the fitted maximal effect.
SMILES,BLM inh,TDP1 block,APE1 inh,FEN1 inh,RECQ1 inh-1,RECQ1 inh-2,others
O=C(Cn1ncc(Cl)c(Cl)c1=O)N1CCN(Cc2ccccc2)CC1,-18%,4%,9%,20%,32µM*,-14%,
Clc1ccc(-c2nnc3sc(-c4ccc(Br)o4)nn23)cc1,-3%,4%,1%,-1%,-5%,.,
O=C(/C=C/c1ccco1)Nc1sc2c(c1C(=O)O)CCC2,5%,.,?,-12%,35µM*,?,
Cc1ccccc1/C=N/NC(=O)Cc1ccc(Cl)cc1,0%,5%,-3%,-1%,-8%,.,
O=C1CCCC=C1[C@H](O)CCCCBr,-8%[12.4 µM],5%[21 µM],4%[12.4 µM],.,i[11.5 µM],.,
CCOc1ccc(-n2c(SCc3ccc(C(=O)OC)o3)nc3c([nH]c4ccccc43)c2=O)cc1,-3%,1%,.,16%,.,.,
CCCCC(=O)N1CCN(c2nc3ccc(Br)cc3s2)CC1,-3%,0%,-17%,7%,.,.,
C[C@H]1Cc2c(-c3ccccc3)nc3c(c2CO1)CN(C(=O)NCc1ccco1)CC3,-1%[12.4 µM],18%[12.3 µM],-3%[12.4 µM],.,-6%[11.5 µM],.,
CC1=Nc2ccccc2N=C(NC(=O)CSc2nnnn2-c2ccccc2)C1c1ccccc1 (configuration not stated),-11%,3%,14%,-9%,3%,.,RECQ1 conf=0%;RECQ1 ADP FP=1%
COC(=O)Nc1ccc(S(=O)(=O)N2CCCC(C(=O)N3CC(C)OC(C)C3)C2)cc1 (configuration not stated),-6%,.,-3%,-7%,-13%,.,RECQ1 conf=-2%;RECQ1 ADP FP=12%
O=C(COC(=O)c1ccc([N+](=O)[O-])o1)Nc1ccc(F)cc1,.,2%,-44%,?,.,.,
CCCCCCCCCC(=O)O,.,2%,24%,-9%,-1%,.,
CC1=CC(=O)C=C/C1=C(/c1ccc(O)cc1C)c1ccccc1S(=O)(=O)O,.,10%,2%,14%,.,.,
O=C(Nc1cccnc1Cl)c1cnn2c1NC(=C1CC1)C=C2C(F)F,.,.,.,10%,.,.,
COc1cccc2sc(NC(=O)c3ccc4c(c3)OCCO4)nc12,-1%,5%,.,-17%,.,.,
O=C(NCCO)c1cc2c([nH]c3ccccc32)c(-c2ccc(F)cc2)n1,-3%,.,15%,?,.,.,
COC(=O)c1cc(OC)c(OC)cc1NC(=O)c1ccc2c(c1)CCN2S(=O)(=O)c1ccccc1,1%,-2%,.,-3%,.,.,
C=CCOC(=O)N[C@H](/C(C(=O)OC)=C(\C)NCc1ccccc1)c1ccc(Br)cc1,-13%,-4%,18%,.,4%,.,
CC(=O)NN1C(=O)/C(=C\c2ccc(Br)o2)SC1=S,5%,-5%,?,-14%,-3%,.,
CC(C)Cn1c(N)c(C(=O)CSc2nc3ncc(Cl)cc3[nH]2)c(=O)n(C)c1=O,.,-14%[0.505 µM],-6%,-4%,.,.,
O=c1c2c(nc3n1CCCCC3)sc1c(O)c(Br)ccc12,-9%,-3%,-3%,-16%,-7%,.,
CC#CCN1c2ccccc2[C@]23C[C@@H](C(=O)OC)N(S(=O)(=O)CCCC)C2=NC(C(=O)OC)=C(C(=O)OC)[C@H]13,-4%[12.4 µM],16%[12.3 µM],11%[12.4 µM],.,-17%[11.5 µM],.,
CCCCCc1c2c(cc(O)c1C(=O)O)OC(=O)c1cc(C(=O)CCCC)c(OC)cc1O2,-3%,-5%,?,?,13µM*,?,
Cc1cc(-c2ccccc2)[nH]c(=O)c1C#N,0%,-5%,2%,8%,5%,.,
Cc1cc(C)c2nc(-c3ccccn3)cc(C(=O)Nc3ccc(S(=O)(=O)Nc4onc(C)c4C)cc3)c2c1,?,40µM*,?,?,?,?,
SMILES,BLM inh,TDP1 block,APE1 inh,FEN1 inh,RECQ1 inh-1,RECQ1 inh-2,others
CCN(CC)c1ccc(/C=C/C(=O)c2ccc(Br)cc2)cc1,-19%,.,-6%,?,8.9µM*,50µM*,RECQ1 conf=63µM*
CC(C)CCOc1ccc(CC(=O)NO)cc1,.,.,.,3%,.,.,
O=C1CCC[C@@H]2CC(N(Cc3cc4ccccc4s3)c3ccccc3)C[C@@H]3CCN1[C@H]23 (some centres not stated),.,.,.,-16%,.,.,
Cc1sc2c(c1C)c(=O)n(Cc1ccccc1)c(=O)n2Cc1ccc(F)cc1,-3%,-3%,.,-6%,.,.,
CC1(C)CC(=O)C=C(NCc2cccc(C(F)(F)F)c2)C1,-3%,0%,4%,4%,i,.,
Cc1nnc(SCC(=O)N2N=C(c3ccc(Cl)cc3)CC2c2ccco2)[nH]c1=O (configuration not stated),-10%,0%,-12%,?,32µM*,-30%,
c1cc(N2CCCCC2)nc(N2CCCCC2)n1,.,.,.,-7%,.,.,
